One sequence from publication PMC7862700, “An all-to-all approach to the identification of sequence-specific readers for epigenetic DNA modifications on cytosine” can be followed below.

What all share (experiment): DAPPL (digital affinity profiling via proximity ligation, sequencing); 10 mM Tris-HCl pH 7.5, 50 mM NaCl, 1 mM DTT, 4% glycerol, room temperature, 30 min; GST-TFs on glutathione beads, 16-mer random dsDNA library, 0.1% formaldehyde crosslink after washing; high values mean tight binding
One assay concerns the target T1, FEV (Homo sapiens, UniProt Q99581 1-238).
T1 sequence: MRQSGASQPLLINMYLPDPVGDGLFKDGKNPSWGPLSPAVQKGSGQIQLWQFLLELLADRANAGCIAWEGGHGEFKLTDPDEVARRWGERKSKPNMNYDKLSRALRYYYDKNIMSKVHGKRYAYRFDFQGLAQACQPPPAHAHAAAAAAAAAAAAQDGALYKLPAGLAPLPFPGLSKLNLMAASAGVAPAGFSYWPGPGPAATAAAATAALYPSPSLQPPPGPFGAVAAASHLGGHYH
Conditions: protein: recombinant; tags: N-terminal GST; dsDNA, one strand shown. The method, boiled down:
(§1)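 Pools of DNA-barcoded human transcription factors, expressed in yeast as GST fusions on glutathione beads and combined with a tag-only sample, were incubated with 200 nmole of a 16-mer random double-stranded DNA library. Incubation took 30 min at room temperature in Tris/NaCl/DTT/glycerol buffer and was followed by washing, 0.1% formaldehyde crosslinking, proximity ligation (BsaI/T4 ligase, 1 h, 37 °C), PCR amplification and sequencing on an Illumina NextSeq500. Binding signal is the ratio of a hexamer's read frequency for a factor to its frequency for the tag-only sample.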

The target in the next assay is ETV5 (Homo sapiens, UniProt P41161 1-510). Particulars: protein: recombinant; tags: N-terminal GST; dsDNA, one strand shown. A digest of the protocol: as §1
ETV5, sequence (P41161 whole entry): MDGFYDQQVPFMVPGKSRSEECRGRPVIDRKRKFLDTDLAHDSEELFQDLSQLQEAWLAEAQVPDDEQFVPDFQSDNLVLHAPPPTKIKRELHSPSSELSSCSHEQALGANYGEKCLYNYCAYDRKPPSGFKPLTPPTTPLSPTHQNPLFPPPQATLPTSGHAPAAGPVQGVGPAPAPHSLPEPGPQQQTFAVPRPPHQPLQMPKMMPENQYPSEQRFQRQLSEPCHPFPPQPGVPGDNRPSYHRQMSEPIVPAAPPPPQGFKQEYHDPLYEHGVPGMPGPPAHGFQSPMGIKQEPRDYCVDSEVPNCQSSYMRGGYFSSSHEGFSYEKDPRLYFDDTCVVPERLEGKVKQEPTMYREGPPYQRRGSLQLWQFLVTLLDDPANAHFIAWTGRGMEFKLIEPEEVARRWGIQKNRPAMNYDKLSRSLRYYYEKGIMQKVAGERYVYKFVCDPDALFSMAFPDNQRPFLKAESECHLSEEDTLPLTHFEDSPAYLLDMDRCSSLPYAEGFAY
Another assay has as its target HSF1 (Homo sapiens, UniProt Q00613 1-529). Particulars: protein: recombinant; tags: N-terminal GST; chain copies: 3; dsDNA, one strand shown. The method, boiled down: as §1
For another assay, the target named is T2, SPIC (Homo sapiens, UniProt Q8N5J4 1-248).
T2 sequence: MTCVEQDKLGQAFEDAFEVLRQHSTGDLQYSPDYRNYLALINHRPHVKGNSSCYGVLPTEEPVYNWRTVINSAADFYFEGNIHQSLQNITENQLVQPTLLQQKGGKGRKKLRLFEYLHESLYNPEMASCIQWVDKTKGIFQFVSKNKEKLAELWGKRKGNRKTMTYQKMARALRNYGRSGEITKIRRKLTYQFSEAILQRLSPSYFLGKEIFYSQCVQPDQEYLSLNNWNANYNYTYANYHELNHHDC
Particulars: protein: recombinant; tags: N-terminal GST; dsDNA, one strand shown. The method, boiled down:
as §1

A further assay addresses ELF4 (Homo sapiens, UniProt Q99607 1-663). Particulars: protein: recombinant; tags: N-terminal GST; dsDNA, one strand shown. The method, boiled down: as §1
Another assay addresses T3, ELK4 (Homo sapiens, UniProt P28324-2 1-405).
T3 sequence: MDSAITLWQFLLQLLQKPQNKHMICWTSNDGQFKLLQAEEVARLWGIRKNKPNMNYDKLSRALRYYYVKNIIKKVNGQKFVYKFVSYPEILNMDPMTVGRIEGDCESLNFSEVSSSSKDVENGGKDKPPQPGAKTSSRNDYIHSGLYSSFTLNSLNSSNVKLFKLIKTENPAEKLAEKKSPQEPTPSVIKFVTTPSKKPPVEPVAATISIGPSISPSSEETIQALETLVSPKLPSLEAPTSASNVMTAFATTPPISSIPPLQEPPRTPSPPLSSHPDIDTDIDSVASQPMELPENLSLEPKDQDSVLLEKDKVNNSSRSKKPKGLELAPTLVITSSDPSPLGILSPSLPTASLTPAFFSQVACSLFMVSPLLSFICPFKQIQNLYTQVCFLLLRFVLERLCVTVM
Conditions: protein: recombinant; tags: N-terminal GST; dsDNA, one strand shown. The method, boiled down:
as §1

The target of another assay is T4, ETV2 (Homo sapiens, UniProt O00321 1-342).
T4 sequence: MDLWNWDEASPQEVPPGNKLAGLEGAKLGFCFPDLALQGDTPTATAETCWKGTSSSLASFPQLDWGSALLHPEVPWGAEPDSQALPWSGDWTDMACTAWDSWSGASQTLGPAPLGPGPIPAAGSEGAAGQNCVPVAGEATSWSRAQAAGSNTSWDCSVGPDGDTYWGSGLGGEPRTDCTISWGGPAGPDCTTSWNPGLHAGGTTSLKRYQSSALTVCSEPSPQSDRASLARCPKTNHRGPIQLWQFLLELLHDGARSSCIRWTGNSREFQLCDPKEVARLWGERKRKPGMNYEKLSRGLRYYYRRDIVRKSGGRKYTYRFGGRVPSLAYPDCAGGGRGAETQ
Conditions: protein: recombinant; tags: N-terminal GST; dsDNA, one strand shown. The method, boiled down: as §1

In another assay the target is T5, ELF3 (Homo sapiens, UniProt P78545 1-371).
T5 sequence: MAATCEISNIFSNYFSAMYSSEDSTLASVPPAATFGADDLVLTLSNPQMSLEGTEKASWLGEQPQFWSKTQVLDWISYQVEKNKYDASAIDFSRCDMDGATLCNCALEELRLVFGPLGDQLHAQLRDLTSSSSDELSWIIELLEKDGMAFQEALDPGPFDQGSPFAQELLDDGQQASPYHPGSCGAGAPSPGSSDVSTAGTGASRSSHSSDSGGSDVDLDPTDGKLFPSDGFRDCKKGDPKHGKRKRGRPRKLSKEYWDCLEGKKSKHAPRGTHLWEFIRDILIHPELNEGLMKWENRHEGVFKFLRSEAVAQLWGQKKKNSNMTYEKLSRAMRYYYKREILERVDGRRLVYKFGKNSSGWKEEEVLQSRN
Conditions: protein: recombinant; tags: N-terminal GST; dsDNA, one strand shown. The method, boiled down:
as §1

Another assay addresses CRX (Homo sapiens, UniProt O43186 1-299). Conditions: protein: recombinant; tags: N-terminal GST; dsDNA, one strand shown. A digest of the protocol:
as §1

The next assay deals with ETV1 (Homo sapiens, UniProt P50549 1-477). Conditions: protein: recombinant; tags: N-terminal GST; dsDNA, one strand shown. The method, boiled down: as §1
ETV1, sequence (P50549 whole entry): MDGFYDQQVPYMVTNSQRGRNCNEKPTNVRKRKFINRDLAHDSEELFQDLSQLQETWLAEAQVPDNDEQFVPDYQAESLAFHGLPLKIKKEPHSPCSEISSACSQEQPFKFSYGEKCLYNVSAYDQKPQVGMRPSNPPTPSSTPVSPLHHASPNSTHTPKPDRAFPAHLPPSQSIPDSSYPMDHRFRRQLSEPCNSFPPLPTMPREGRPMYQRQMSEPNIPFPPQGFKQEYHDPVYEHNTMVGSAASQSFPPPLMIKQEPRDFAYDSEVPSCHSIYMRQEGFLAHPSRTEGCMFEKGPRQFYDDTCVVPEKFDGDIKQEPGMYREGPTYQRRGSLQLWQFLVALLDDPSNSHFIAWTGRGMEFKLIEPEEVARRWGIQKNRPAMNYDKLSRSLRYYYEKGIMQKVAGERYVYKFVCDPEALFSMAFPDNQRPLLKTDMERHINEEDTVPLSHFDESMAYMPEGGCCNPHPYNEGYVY
For a further assay, the target named is T6, ERF (Homo sapiens, UniProt P50548 1-548).
T6 sequence: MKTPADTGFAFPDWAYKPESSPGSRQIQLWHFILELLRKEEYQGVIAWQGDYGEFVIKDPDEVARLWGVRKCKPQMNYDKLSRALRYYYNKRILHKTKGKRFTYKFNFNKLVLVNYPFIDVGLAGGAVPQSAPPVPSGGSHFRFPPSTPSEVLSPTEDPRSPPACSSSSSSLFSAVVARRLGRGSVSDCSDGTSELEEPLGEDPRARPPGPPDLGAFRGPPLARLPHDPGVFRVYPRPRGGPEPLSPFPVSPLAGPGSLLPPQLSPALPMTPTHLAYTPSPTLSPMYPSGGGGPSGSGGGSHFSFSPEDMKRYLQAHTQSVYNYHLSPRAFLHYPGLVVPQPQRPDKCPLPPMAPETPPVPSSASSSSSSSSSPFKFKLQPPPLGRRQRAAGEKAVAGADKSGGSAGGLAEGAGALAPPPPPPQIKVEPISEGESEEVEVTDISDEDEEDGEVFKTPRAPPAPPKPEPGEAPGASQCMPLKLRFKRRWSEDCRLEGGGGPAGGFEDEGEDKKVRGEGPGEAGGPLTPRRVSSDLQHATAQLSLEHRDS
Particulars: protein: recombinant; tags: N-terminal GST; dsDNA, one strand shown. The method, boiled down: as §1

A further assay addresses T7, ETV3L (Homo sapiens, UniProt Q6ZN32 1-361).
T7 sequence: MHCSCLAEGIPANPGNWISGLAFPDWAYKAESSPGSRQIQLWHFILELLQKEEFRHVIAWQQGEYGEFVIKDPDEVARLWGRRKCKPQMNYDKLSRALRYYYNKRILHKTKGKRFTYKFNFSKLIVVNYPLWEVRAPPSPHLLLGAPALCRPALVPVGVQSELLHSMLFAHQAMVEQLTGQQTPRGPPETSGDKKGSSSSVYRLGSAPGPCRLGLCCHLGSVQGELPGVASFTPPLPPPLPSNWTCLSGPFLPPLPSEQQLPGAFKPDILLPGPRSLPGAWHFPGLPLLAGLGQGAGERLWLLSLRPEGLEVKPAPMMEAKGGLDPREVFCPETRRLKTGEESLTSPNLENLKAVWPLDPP
Particulars: protein: recombinant; tags: N-terminal GST; dsDNA, one strand shown. The method, boiled down:
as §1

The next assay has as its target T8, ETS2 (Homo sapiens, UniProt P15036 1-469).
T8 sequence: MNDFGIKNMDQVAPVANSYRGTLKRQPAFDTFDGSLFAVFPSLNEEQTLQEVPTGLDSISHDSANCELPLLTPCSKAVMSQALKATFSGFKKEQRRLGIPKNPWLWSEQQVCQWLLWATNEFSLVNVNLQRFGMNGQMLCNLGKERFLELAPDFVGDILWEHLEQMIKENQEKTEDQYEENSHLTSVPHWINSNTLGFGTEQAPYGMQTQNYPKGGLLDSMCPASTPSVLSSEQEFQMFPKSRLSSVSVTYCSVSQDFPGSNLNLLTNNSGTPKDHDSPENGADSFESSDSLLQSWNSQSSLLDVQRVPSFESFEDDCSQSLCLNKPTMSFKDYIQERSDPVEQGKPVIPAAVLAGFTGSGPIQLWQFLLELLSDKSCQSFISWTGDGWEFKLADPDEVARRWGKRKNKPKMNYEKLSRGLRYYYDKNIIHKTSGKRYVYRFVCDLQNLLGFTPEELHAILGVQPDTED
Conditions: protein: recombinant; tags: N-terminal GST; dsDNA, one strand shown. The method, boiled down: as §1

Another assay addresses T9, SPDEF (Homo sapiens, UniProt O95238 1-335).
T9 sequence: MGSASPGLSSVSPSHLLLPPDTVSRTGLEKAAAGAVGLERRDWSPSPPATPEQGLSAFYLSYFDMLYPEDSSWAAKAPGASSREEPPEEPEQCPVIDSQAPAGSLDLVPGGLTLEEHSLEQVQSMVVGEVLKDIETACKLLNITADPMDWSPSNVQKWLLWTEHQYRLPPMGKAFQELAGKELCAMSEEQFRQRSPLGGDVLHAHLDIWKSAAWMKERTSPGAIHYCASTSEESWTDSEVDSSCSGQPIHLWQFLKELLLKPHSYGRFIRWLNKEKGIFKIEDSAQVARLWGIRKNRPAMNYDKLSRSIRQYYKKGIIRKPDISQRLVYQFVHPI
Particulars: protein: recombinant; tags: N-terminal GST; dsDNA, one strand shown. The method, boiled down: as §1

Another assay addresses T10, ETV7 (Homo sapiens, UniProt Q9Y603 1-341).
T10 sequence: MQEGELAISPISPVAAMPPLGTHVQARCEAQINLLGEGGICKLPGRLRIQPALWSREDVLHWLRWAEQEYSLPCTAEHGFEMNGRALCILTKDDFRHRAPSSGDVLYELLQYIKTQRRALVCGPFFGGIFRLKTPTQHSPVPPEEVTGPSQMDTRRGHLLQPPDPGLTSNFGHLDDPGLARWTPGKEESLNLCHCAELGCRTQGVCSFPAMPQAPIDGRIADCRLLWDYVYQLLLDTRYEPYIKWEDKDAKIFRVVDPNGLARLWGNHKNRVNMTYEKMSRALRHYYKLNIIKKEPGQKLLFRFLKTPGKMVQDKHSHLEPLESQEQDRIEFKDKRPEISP
Conditions: protein: recombinant; tags: N-terminal GST; dsDNA, one strand shown. A digest of the protocol:
as §1

For a further assay, the target named is T11, ELF5 (Homo sapiens, UniProt Q9UKW6-2 1-255).
T11 sequence: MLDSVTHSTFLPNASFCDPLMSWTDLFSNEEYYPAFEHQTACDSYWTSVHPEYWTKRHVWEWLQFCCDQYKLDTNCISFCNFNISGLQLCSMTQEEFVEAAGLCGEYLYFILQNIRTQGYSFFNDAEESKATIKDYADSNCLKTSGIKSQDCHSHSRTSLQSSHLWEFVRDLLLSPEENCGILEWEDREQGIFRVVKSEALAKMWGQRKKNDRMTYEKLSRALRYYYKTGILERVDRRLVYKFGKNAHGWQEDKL
Particulars: protein: recombinant; tags: N-terminal GST; dsDNA, one strand shown. A digest of the protocol: as §1

A further assay deals with T12, ETV3 (Homo sapiens, UniProt P41162-2 1-143).
T12 sequence: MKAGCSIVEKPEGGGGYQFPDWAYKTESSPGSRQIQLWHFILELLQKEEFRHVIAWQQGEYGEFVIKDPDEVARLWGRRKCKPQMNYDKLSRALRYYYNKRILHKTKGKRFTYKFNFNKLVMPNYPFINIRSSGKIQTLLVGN
Particulars: protein: recombinant; tags: N-terminal GST; dsDNA, one strand shown. A digest of the protocol: as §1

Another assay addresses ETV6 (Homo sapiens, UniProt P41212 1-452). Conditions: protein: recombinant; tags: N-terminal GST; dsDNA, one strand shown. A digest of the protocol: as §1

CRX, sequence (O43186 whole entry): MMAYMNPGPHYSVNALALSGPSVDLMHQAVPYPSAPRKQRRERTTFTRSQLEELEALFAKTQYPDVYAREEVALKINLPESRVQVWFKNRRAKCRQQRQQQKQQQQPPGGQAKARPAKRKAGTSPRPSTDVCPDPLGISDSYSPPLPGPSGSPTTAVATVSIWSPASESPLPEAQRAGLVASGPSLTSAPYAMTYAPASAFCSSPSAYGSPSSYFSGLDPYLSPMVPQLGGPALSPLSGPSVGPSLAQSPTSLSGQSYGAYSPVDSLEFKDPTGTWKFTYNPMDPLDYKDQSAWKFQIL
HSF1, sequence (Q00613 whole entry): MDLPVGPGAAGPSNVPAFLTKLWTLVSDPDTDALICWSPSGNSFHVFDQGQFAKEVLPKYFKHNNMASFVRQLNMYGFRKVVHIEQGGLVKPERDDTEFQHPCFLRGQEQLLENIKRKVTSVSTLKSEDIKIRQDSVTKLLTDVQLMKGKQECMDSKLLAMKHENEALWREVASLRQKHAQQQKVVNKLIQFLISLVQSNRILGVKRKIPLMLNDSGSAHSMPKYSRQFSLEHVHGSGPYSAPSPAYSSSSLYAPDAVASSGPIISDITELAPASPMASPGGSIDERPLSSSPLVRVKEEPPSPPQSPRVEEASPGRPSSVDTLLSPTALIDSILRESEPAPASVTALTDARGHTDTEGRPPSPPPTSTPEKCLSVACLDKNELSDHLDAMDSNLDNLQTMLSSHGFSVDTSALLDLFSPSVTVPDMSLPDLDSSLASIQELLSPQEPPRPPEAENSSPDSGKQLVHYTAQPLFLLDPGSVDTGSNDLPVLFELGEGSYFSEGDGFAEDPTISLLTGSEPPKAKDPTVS
ETV6, sequence (P41212 whole entry): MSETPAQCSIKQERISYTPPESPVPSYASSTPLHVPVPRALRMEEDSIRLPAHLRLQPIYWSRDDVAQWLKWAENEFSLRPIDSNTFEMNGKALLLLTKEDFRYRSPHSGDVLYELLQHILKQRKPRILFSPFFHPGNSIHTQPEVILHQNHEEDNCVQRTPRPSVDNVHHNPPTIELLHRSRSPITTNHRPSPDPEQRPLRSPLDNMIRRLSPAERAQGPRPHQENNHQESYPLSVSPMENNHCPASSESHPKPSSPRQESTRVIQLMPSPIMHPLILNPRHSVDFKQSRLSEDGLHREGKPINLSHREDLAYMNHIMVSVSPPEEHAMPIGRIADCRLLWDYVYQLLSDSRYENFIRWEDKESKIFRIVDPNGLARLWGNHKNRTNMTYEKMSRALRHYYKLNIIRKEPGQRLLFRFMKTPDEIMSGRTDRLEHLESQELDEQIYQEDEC
ELF4, sequence (Q99607 whole entry): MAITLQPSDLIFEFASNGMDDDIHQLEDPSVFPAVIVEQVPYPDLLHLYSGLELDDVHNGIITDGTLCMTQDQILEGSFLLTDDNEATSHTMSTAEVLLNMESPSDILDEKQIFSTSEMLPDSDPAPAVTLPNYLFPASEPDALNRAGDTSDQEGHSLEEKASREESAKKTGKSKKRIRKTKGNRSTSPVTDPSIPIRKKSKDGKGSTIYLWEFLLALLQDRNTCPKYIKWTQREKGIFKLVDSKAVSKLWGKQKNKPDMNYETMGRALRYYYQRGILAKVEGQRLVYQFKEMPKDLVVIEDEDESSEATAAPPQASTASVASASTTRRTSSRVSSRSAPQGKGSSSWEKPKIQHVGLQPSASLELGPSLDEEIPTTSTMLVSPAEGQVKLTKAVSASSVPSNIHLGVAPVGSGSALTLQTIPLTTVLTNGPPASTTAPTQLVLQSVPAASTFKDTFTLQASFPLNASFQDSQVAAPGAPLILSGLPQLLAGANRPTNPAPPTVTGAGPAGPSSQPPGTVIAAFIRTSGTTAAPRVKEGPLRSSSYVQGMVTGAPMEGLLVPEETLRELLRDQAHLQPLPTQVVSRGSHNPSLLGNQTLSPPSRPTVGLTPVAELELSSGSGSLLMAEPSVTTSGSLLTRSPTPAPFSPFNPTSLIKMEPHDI

As for TCTCAG, the binding signal in the assay with FEV is 1.37 fold enrichment (6-mer frequency, TF over GST control); with ETV5 it was 1.33 fold enrichment (6-mer frequency, TF over GST control); with HSF1, 1.4 fold enrichment (6-mer frequency, TF over GST control); with SPIC, 1.16 fold enrichment (6-mer frequency, TF over GST control); in the assay with ELF4, 1.36 fold enrichment (6-mer frequency, TF over GST control); with ELK4 it was 1.34 fold enrichment (6-mer frequency, TF over GST control). In addition, the binding signal was 1.37 fold enrichment (6-mer frequency, TF over GST control) in the assay with ETV2; 1.37 fold enrichment (6-mer frequency, TF over GST control) with ELF3; 1.46 fold enrichment (6-mer frequency, TF over GST control) in the assay with CRX; 1.33 fold enrichment (6-mer frequency, TF over GST control) in the assay with ETV1; 1.26 fold enrichment (6-mer frequency, TF over GST control) with ERF; 1.26 fold enrichment (6-mer frequency, TF over GST control) in the assay with ETV3L. For the same sequence, the binding signal is 1.37 fold enrichment (6-mer frequency, TF over GST control) with ETS2; 1.33 fold enrichment (6-mer frequency, TF over GST control) with SPDEF; 1.26 fold enrichment (6-mer frequency, TF over GST control) with ETV7; 1.31 fold enrichment (6-mer frequency, TF over GST control) in the assay with ELF5; 1.43 fold enrichment (6-mer frequency, TF over GST control) with ETV3; 1.34 fold enrichment (6-mer frequency, TF over GST control) with ETV6.
